# Most compounds without a hit are left out; they make up all but 1.9% or so of the library.
# HSF1 activator – increases HSF-1 driven luciferase reporter signal; 300,000 tested, 1.7% active; NIH3T3-HGL HSF-1 luciferase reporter, MG132, 8 h; 100% = twice DMSO control signal; activation, % at 9 µM;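 active = mean replicate activation of at least 50% with a set share of replicates each reaching 50%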
# zVAD death inh – L929 zVAD cell death inhibition | 220,000 tested, 0.38% active | viability rescue, % at 10 µM | L929 zVAD necroptosis rescue, ATP luminescence, 24 h; with zVAD 60 µM;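 active = activation, scaled between plate controls, above about 75%, limit read from the data; inactive = activation under that limit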
# Hsp70 act – switches on Hsp70 transcription. activation, % at 10 µM. AID 1203. 200,000 tested, 0.04% active. HeLa Hsp70 promoter luciferase reporter, luminescence; scaled: vehicle 0, proteasome-inhibitor control 100%;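 active = activation above the mean across all tested compounds plus 3 SD, cutoff set per campaign, cut at about 5.5% in these data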
# TNF death inh – inhibitors of TNF-alpha induced necroptosis in Jurkat FADD-/- cells; Jurkat FADD-/- TNF necroptosis rescue, ATP luminescence, 24 h; 0 = TNF only, 100 = no-TNF cells; activation (protection from cell death), % at 10 µM; 220,000 tested, 0.068% active; AID 463075;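 active = activation, meaning protection from cell death, of at least 50% relative to plate controls; inactive = activation below 50%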;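 also: necroptosis triggered by 40 ng/mL TNF-alpha added together with compound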
# Hits are given with their value; 0 = inactive; - = no result shown.
SMILES,HSF1 activator,zVAD death inh,Hsp70 act,TNF death inh
Cc1nc(Cl)c(C(=O)NCc2ccccc2)c(C)c1Cl,0,0,0,0
CCc1cc(CNC(=O)C2CCC(=O)N(CCc3ccc(OC)cc3)C2)on1 (centres undefined),0,-,-,-
O=[N+]([O-])c1cc(CN(CCO)CCO)ccc1O,-,0,-,0
Cc1ccc(S(=O)(=O)n2nc(C)cc2C)cc1,0,0,0,0
CCCN(C(=O)c1ccc(N(C)S(=O)(=O)c2ccc(C)cc2)cc1)C1CCS(=O)(=O)C1 (centres undefined),0,-,-,-
CCC(=O)Nc1cccc(NC(=O)c2cccc([N+](=O)[O-])c2)c1,0,0,0,0
Cc1ccc2cc(CCNC(=O)c3cccs3)c(=O)[nH]c2c1C,58,-,0,0
COC(=O)c1ccccc1Oc1cc(C(F)(F)F)nc(-c2ccccn2)n1,0,-,-,-
O=C(NC1CCCCC1)C(c1cccs1)N(C(=O)Cc1c[nH]c2ccccc12)c1ccc(F)cc1 (centres undefined),51.3,0,0,0
Cc1ccc(CNC(=O)Nc2cccs2)cc1,73,0,0,0
Oc1ccccc1C1NN=C(c2ccccc2)S1 (centres undefined),81,-,-,-
O=C(CSc1ncnc2c1nnn2Cc1ccc(F)cc1)NCC1CCCO1 (centres undefined),63,-,-,-
CN(C)C(=O)c1ccc2c(c1[N+](=O)[O-])C(=O)c1ccccc1C2=O,0,0,0,0
CCNC(=S)N(Cc1ccco1)Cc1cc2cc(OCC)ccc2[nH]c1=O,70.7,0,0,0
COc1ccc(S(=O)(=O)n2ccnc2C)c(C)c1C,0,-,-,-
Cc1cccc2c1-c1sc(C(=O)Nc3nccs3)cc1CO2,56,0,0,0
CCOc1ccc(-c2nc(CSc3nnc(N)s3)cs2)cc1,62.4,0,0,0
N#C/C(=C\c1cn(Cc2cccc(F)c2)c2ccccc12)C(=O)NCc1ccco1,67.7,0,0,0
COc1ccccc1N1CCN(/N=C/c2cccc(Cl)c2)CC1,60,-,-,-
Cc1cc(C(=O)NCCC2=CCCCC2)no1,51.2,0,0,0
CCOC(=O)C1=C(C)N=c2s/c(=C/c3cccc([N+](=O)[O-])c3O)c(=O)n2C1c1ccccc1 (centres undefined),0,-,-,-
O=C(NCCCc1ccc(F)cc1)C1CCC(=O)N(CC2CCCCC2)C1 (centres undefined),0,-,-,-
O=C1c2ccccc2S(=O)(=O)N1Cc1nnc(-c2ccccc2Br)o1,0,0,0,0
Oc1[nH]c2ccccc2c1N=Nc1ccccc1Cl,0,-,-,-
CCOC(=O)C(C)(C)N(Cc1ccc(Cl)cc1)S(=O)(=O)c1ccc(Cl)c([N+](=O)[O-])c1,66,-,0,0
SMILES,HSF1 activator,zVAD death inh,Hsp70 act,TNF death inh
Cc1[nH]c2c(C)cccc2c1CCNC(=O)c1ccc2c(c1[N+](=O)[O-])C(=O)c1ccccc1C2=O,53.2,0,0,0
O=C(c1cc(-c2ccc(O)cc2)on1)N1CCCCCC1,68.4,-,-,-
O=S(=O)(N/N=C/c1ccc2c(c1)OCCO2)c1ccccc1,0,0,0,0
CCCCCCCCCCCC(=O)c1c(O)cccc1O,51,0,0,0
CCN1CCN(Cc2ccc(NC(=O)c3ccc(C)c(NC(=O)c4ccno4)c3)cc2C(F)(F)F)CC1,0,0,-,0
COc1cc(NC(=O)Cn2cnc(S(=O)(=O)N3CCC(C)CC3)c2)cc(OC)c1OC,0,-,-,-
O=[N+]([O-])c1ccc(N/N=C/c2cn(-c3ccccc3)nc2-c2ccccc2)cc1,63.5,0,0,0
Cc1cccc(N(C(=O)c2ccc(CN3CCOCC3)o2)C(C(=O)NC(C)(C)C)c2ccc(F)cc2)c1 (centres undefined),64,0,0,0
CC(=O)NCCc1nc2cc(NC(=O)c3ccc([N+](=O)[O-])cc3)ccc2n1C,0,-,-,-
CC1COc2ccccc2N1S(=O)(=O)c1ccc(Cl)cc1 (centres undefined),0,0,0,0
COc1cccc(Oc2nnnn2-c2ccccc2)c1,0,0,0,0
Cc1c(N(C)S(=O)(=O)c2cccc(C(=O)NC(C)C)c2)c(=O)n(-c2ccccc2)n1C,62.2,-,-,-
CCCCNC(=O)CSc1cc(=O)n(C)c2ccccc12,0,0,0,0
CCOC(=O)NC(=O)C(=CNc1ccc(C)cc1)C(=O)NC(=O)OCC,0,0,0,0
O=C(/C=C/Nc1ccc(F)cc1)c1ccc(Br)cc1,65,0,0,0
Nc1nnc(CSCc2ccc(Cl)cc2)s1,0,-,0,0
CC(=O)NCCNC(=O)C1CCCCN1S(=O)(=O)c1ccccc1 (centres undefined),0,0,0,0
Cc1ccc(O)c(C2=Nc3ccccc3N=C(c3cccs3)C2)c1,0,0,0,0
Cc1cc2c(=O)n(Cc3ccco3)c(SCC(=O)c3ccc(Cl)s3)nc2s1,77.6,0,0,0
CN(C)c1ccc(C=Nc2ccccc2C(N)=O)cc1,-,0,0,0
Brc1ccc(N=C(c2ccccc2)c2ccncc2)cc1,0,0,0,0
O=C(Nc1ccccc1F)c1ccc(CSc2ncccn2)cc1,0,0,0,0
O=c1cc(-c2ccccc2)oc2ccc(O)cc12,0,0,-,0
O=C(COC(=O)C1CC2CCCC(C1)C2=O)NNC(=O)c1ccc([N+](=O)[O-])cc1 (centres undefined),0,-,-,-
Cc1nc2ccccc2nc(C)c1=NOCc1ccccc1Cl,55,0,0,0
SMILES,HSF1 activator,zVAD death inh,Hsp70 act,TNF death inh
O=C(N/N=C/c1cc(Cl)ccc1O)c1ccccc1Br,0,0,0,0
COc1cccc(CN2CC(C(=O)NCCN3CCOC3=O)CCC2=O)c1 (centres undefined),0,-,-,-
CC(C)(C)NC(=O)c1cccc(NC(=O)CSc2ccc(Cl)cc2)c1,172.8,0,0,0
Cc1sc(NC(=O)c2cccs2)nc1-c1ccccc1,0,0,0,0
COc1ccc(Nc2nc(N3CCOCC3)nc(N3CCOCC3)n2)cc1Cl,0,-,-,-
S=c1[nH]c(-c2ccccc2)cn1/N=C/c1ccccc1Br,64.4,0,0,0
CCOC(=O)c1cn(-c2c(Cl)cccc2Cl)c2cc(Cl)c([N+](=O)[O-])cc2c1=O,103.7,-,0,0
Cc1ccc(-n2ncc3c(NNC(=O)c4ccco4)ncnc32)cc1C,0,-,-,-
O=C(c1ccccc1)c1ccc2nc(-c3ccco3)c(-c3ccco3)nc2c1,89,0,0,0
Cc1[nH]c2ccccc2c1/C=N/Nc1nc2ccccc2[nH]1,402.5,0,-,0
O=C(NC(=S)N(CC1CCC1)CC1CCCO1)c1cccc([N+](=O)[O-])c1 (centres undefined),0,0,0,0
O=Cc1ccc(OCc2ccccn2)cc1,0,0,0,0
COC(=O)c1sc(N)c(C(=O)OC)c1COC(=O)c1c(C)noc1C,0,0,0,0
CNc1ccc(/C=C2\COc3ccccc3C2=O)cc1[N+](=O)[O-],0,0,0,0
O=[N+]([O-])c1ccc2nc(-c3ccncc3)[nH]c2c1,0,0,-,0
O=C(Nc1ccc(Br)cc1)c1ccccc1Br,53.3,-,-,-
CCOC(=O)C1CCN(C(=O)c2ccc3c(Cl)c4c(nc3c2)CCCC4)CC1,316,-,-,-
Cc1ccc2cc3cc(C(=O)NCc4ccco4)oc3nc2c1,64,0,0,0
Cc1c(C(=O)Nc2ccc3c(c2)OCO3)sc2ncn(CC(=O)N3CC(C)CC(C)C3)c(=O)c12 (centres undefined),0,0,0,0

# From PubChem BioAssay
